Laboratory results from PubChem BioAssay AID1878 (Sanford-Burnham Center for Chemical Genomics, 2009).
Screen size: about 1,000 compounds; about 200 (20%) were called active. A selection follows. Entries with a potency or affinity are not part of this list. Unmarked numbers belong to inactive results. No stated cut-off is given here; in the data, active means inhibition above about 55%; inactive means the rest.

These compounds were tested against Dual specificity protein phosphatase 3 (Homo sapiens) (UniProt P51452) (assay: VHR1 phosphatase inhibitors, biochemical (AID 1878)). Conditions: recombinant VHR phosphatase, fluorogenic substrate; at 13.3 µM; hits give high values.
Dual specificity protein phosphatase 3 (Homo sapiens), sequence (P51452 whole entry, looked up): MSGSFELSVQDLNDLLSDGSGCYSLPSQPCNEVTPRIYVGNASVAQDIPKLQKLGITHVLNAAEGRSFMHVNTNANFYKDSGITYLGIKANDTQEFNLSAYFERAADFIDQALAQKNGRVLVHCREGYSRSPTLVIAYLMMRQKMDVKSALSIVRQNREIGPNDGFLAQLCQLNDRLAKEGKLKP

| Structure (SMILES) | inhibition |
| --- | --- |
| O=c1c2c(-c3cccc([N+](=O)[O-])c3)ccnc2[nH]n1-c1ccccc1 | 74.2% (active) |
| COc1ccnc2c1c(=O)n(Cc1ccc(Cl)cc1)c(=O)n2C | 0.3% |
| OC(CN1CCC(Cc2ccccc2)CC1)c1ccccc1 (stereo not given) | 3.5% |
| Cn1c(C(=O)N[C@@H](Cc2ccccc2)C(=O)O)cc2cc(Cl)ccc21 | 3.5% |
| Nc1[nH]n2c(=O)cc(-c3ccccc3)nc2c1N=Nc1ccc2c(c1)OCO2 | 98.8% (active) |
| CC1CCCCN1CCCNC(=O)Cn1c(=O)c2cccn2c2ccccc21 (stereo not given) | -1.3% |
| Cc1ccc(CN2CCN(Cc3cccc(C)n3)CC2CCO)cc1 (stereo not given) | 3.8% |
| COc1ccc(N(C(=O)c2snc(C(N)=O)c2N)C(C(=O)NC2CCCC2)c2ccc(F)cc2)c(OC)c1 (stereo not given) | -0.8% |
| CCN(C(=O)c1ccc(S(=O)(=O)N(C)C)cc1)C(C)C(=O)Nc1ccc(C)cc1 (stereo not given) | 5.9% |
| O=C(NC1CC2CCCC(C1)N2)c1ccccc1 (stereo not given) | -12.1% |
| Oc1cc(Br)ccc1C=Nc1ccc(N2CCCCC2)cc1 | -10% |
| CN1CC(=O)N2Cc3[nH]c4ccccc4c3C[C@H]2C1=O | 11.2% |
| O=C(NCCc1cnc[nH]1)Nc1cccc(C(F)(F)F)c1 | -4.7% |
| O=C(CSc1ccc2ccccc2n1)Nc1nsc(-c2ccc(Cl)cc2)n1 | 80% (active) |
| CSc1ncc(C(=O)Nc2cc(C)ccc2C)c(C)n1 | -5.1% |
| CCC(CO)(CO)N(CC(=O)Nc1ccc(OC)cc1)CC(=O)Nc1ccc(OC)cc1 | 5.4% |
| CCOC(=O)C1=C(N)n2c(s/c(=C\c3ccncc3)c2=O)=C(C(=O)OCC)C1c1ccncc1 (stereo not given) | 39.4% |
| COc1ccc(CCC(=O)NCCc2cnc[nH]2)cc1 | -0.5% |
| CCOC(=O)c1sc2nc(C)nc(NCc3ccc(Cl)cc3)c2c1C | 0.5% |
| CC(C)CCNC(=O)CN(C(=O)CCC(=O)Nc1ccccn1)c1ccc2c(c1)OCCO2 | 5.2% |
| Cc1ccc2nc(SCC(=O)NCc3ccc(F)cc3)[nH]c2c1 | 19.1% |
| OCCC1CN(Cc2ccc(F)cc2)CCN1CCc1ccccc1 (stereo not given) | -5.4% |
| CCCCCCN1CC(=O)N2Cc3[nH]c4ccccc4c3C[C@H]2C1=O | 11.5% |

| Structure (SMILES) | inhibition |
| --- | --- |
| O=C(COc1ccc2c(-c3ccccc3)cc(=O)oc2c1)Nc1ccc(CCO)cc1 | 84.8% (active) |
| Cc1ccc(-n2nc3c(=O)n(CCCC(=O)NC4CCC(C)CC4)nc(C)c3c2C)cc1 (stereo not given) | 23.9% |
| CCOC(=O)C1=C(N)Oc2ccc3ccccc3c2C1c1ccc(O)c(OC)c1 (stereo not given) | -1.4% |
| CCn1cc(CCC(=O)NCCN2CCOCC2)c2ccccc21 | -13.7% |
| Cc1ccc(N=Nc2cc(C)ccc2O)c(C)c1 | 0.1% |
| O=C(c1ccccc1)C1CCN(C(=O)c2ccc(Cl)cc2)CC1 | -17.9% |
| O=C(Nc1cc(-c2nc3ncccc3o2)ccc1Cl)c1cccs1 | -1.1% |
| Cc1ccc(NC(=O)CCS(=O)(=O)c2ccc3c(c2)NC(=O)C(C)S3)nc1 (stereo not given) | -1.8% |
| COc1ccc(OC)c(NC(=O)Cc2coc3ccc4ccccc4c23)c1 | -4.5% |
| COc1cc(/C=C2/C(=O)N(c3cccc(Br)c3)N=C2C)cc(OC)c1O | 6.8% |
| COc1ccc(N(C)S(=O)(=O)c2ccc3c(c2)NC(=O)CC(=O)N3)c(OC)c1 | 7.8% |
| COc1ccc(-c2ccnc3[nH]n(-c4ccccc4)c(=O)c23)cc1 | 7.3% |
| COCCCNC(=O)Cn1cc(/C=C(\C#N)C(=O)NC2CC2)c2ccccc21 | -8.8% |
| CC1CC(C)CN(CCCNC(=O)C2CCCN(S(=O)(=O)N3CC(C)CC(C)C3)C2)C1 (stereo not given) | 20.9% |
| CCc1nn(CC(=O)N2CCN(c3cc(C)ccc3C)CC2)c(=O)c2cc3occc3n12 | 4.7% |
| CCC1CCCCN1CCCNC(=O)CS(=O)Cc1nc(-c2ccc(OC)c(OC)c2)oc1C (stereo not given) | 15.7% |
| O=S(=O)(NC(=NCc1ccccc1)c1ccccc1)c1ccccc1 | -7.7% |
| CC(C)(C)C(=O)NN=C1CCC(c2ccccc2)CC1 (stereo not given) | -3.9% |
| Clc1nccnc1N/N=C/c1ccc(Br)cc1 | 1.6% |
| CC(=O)N1CCN(c2ccc(NCc3cccc4ccccc34)cc2)CC1 | 3.9% |
| Cc1ccc2nc(/C(C#N)=C/c3ccc(-c4cccc([N+](=O)[O-])c4)o3)[nH]c2c1 | 96.4% (active) |
| COc1ccc(Cl)cc1NC(=O)C/C(C)=N/NC(=O)c1ccc(O)cc1 | -3.4% |
| Cc1ccc2oc(Nc3nc(-c4ccccc4)cc(=O)[nH]3)nc2c1 | 61.1% (active) |

| Structure (SMILES) | inhibition |
| --- | --- |
| COc1ccc2[nH]c(=O)c(-c3noc(-c4ccc(F)cc4)n3)cc2c1 | 97.2% (active) |
| CCOC(=O)c1sc(=NC(=O)c2c(F)cccc2F)n(C)c1C | 26.7% |
| CCN(CC)CCCNC(=O)c1oc2ccc3c(c2c1C)C(O)CC(C)(C)O3 (stereo not given) | -1.6% |
| COCCNC(=O)c1cccc(OC2CCN(C(C)COc3ccccc3)CC2)c1 (stereo not given) | -14.8% |
| O=C(NC1=NN(c2ccccc2)CC1)Nc1ccccc1F | -3.5% |
| CC(Cc1n[nH]c(=S)n1N)c1ccccc1 (stereo not given) | -2.8% |
| COc1ccc(C(=O)N2CCN(CCNC(=O)C(=O)Nc3ccc(Br)cc3)CC2)cc1 | 1.9% |
| CC1Sc2ccc(S(=O)(=O)CCC(=O)N(C)Cc3ccco3)cc2NC1=O (stereo not given) | -2.5% |
| CCCCN(C)CCNC(=O)CCn1nc(-c2ccc(C)cc2)ccc1=O | 49.7% |
| CCC(C(=O)NCCCN1CCN(C)CC1)n1nc(C)n2c(cc3occc32)c1=O (stereo not given) | -10.7% |
| Cc1ccc(N2C(=O)CC(N3CCN(S(=O)(=O)c4ccccc4)CC3)C2=O)c(C)c1 (stereo not given) | -2.4% |
| Cn1nc(-c2ccc(C(=O)Nc3ccc(F)cc3)cc2)c2ccccc2c1=O | 96.2% (active) |
| COc1ccccc1CNC(=O)C1Cc2cc(S(=O)(=O)N3CCCCC3)ccc2N1C(C)=O (stereo not given) | 28.1% |
| Oc1ccccc1/C=N/Nc1cc(N2CCCC2)nc(N2CCCC2)n1 | -15.5% |
| Cc1c(CCCN)c2ccccc2n1Cc1ccccc1 | -12.5% |
| CCOC(=O)c1ccc(NC(=O)CSc2nnc(CNC(=O)c3ccco3)o2)cc1 | 28.4% |
| COc1ccc(C(=O)NCc2nnc(SCC(=O)Nc3cc(OC)ccc3OC)o2)cc1 | -6.8% |
| FC(F)(F)c1cccc(NC(=S)N2CCCC2)c1 | 12% |
| CCOc1ccc(C(=O)N2CCC3(CC2)NCCc2[nH]cnc23)cc1OCC | -1.8% |
| O=C(/C=C/c1c(Cl)nc2ccccn12)N1CCN(c2ccc(F)cc2)CC1 | 26.8% |
| O=C(C1CC1)N1N=C(c2cccc(Br)c2)CC1(O)C(F)(F)F (stereo not given) | 2.7% |
| CC1CCCCN1CCCNC(=O)CN1C(=O)c2cccnc2Oc2ccc(Cl)cc21 (stereo not given) | -4.5% |
| CSc1ncccc1C(=O)NC1CCN(Cc2ccccc2)CC1 | 2.3% |

| Structure (SMILES) | inhibition |
| --- | --- |
| CN(c1ccccc1)S(=O)(=O)c1nnc(NC(=O)C2CCCCC2)s1 | -1.3% |
| COc1ccc(CCN(C)CC(O)COc2ccc(C(C)=O)cc2OC)cc1OC (stereo not given) | -11.9% |
| COc1ccc(Nc2nc(-c3sc(C)nc3C)cs2)c(OC)c1 | 23% |
| Cc1ccc(C(C(=O)NC2CCCC2)N(Cc2ccc(F)cc2)C(=O)c2snc(C(N)=O)c2N)o1 (stereo not given) | 10.6% |
| Cc1ccc(N=C2C(=O)Nc3c(C)cccc32)cc1 | -18.2% |
| Cc1[nH]c(=O)[nH]c(=O)c1S(=O)(=O)Nc1ccc(Br)cc1F | 4.3% |
| Nc1ccc2nc3c(=O)[nH]c(=S)[nH]c3nc2c1 | 61.5% (active) |
| O=C(Nc1ccccc1-c1nnn(CC(=O)N2CCOCC2)n1)c1ccc(F)cc1 | -1.6% |
| CCOc1cc(/C=C(\C#N)C(=O)Nc2cccc(C(=O)O)c2)ccc1OCc1ccccc1Cl | 94.8% (active) |
| Cc1ccc(N2C(=O)c3ccccc3C2=O)nc1 | -3.1% |
| Cc1ccc(-n2cccc2/C=C2\C(=N)N3N=C(c4ccco4)SC3=NC2=O)cc1 | 98.9% (active) |
| CCOC(=O)CCNC(=O)N1CCC(CCC(=O)NCc2ccc(F)cc2)CC1 | -0.1% |
| CC1CCCN(CCCNS(=O)(=O)c2ccc3c(c2)CCN3C(=O)C2CC2)C1 (stereo not given) | -6.7% |
| CN(C)C(=O)OCC1COc2ccccc2O1 (stereo not given) | 0.1% |
| COc1ccc(/C=C2\N=C(C)OC2=O)cc1OC | -5.7% |
| O=C(NCc1c(O)ccc2ccccc12)c1ccccc1 | 2.1% |
| CC(C)(C)OC(=O)NCC1CCN(S(=O)(=O)Cc2ccccc2)CC1 | -7.1% |
| COC(=O)C1=NN(C(=O)c2ccccc2)C(O)(c2ccc([N+](=O)[O-])cc2)C1 (stereo not given) | -7.4% |
| N#C/C(=C\c1ccc(OCc2ccc(Cl)cc2)cc1)C(=O)Nc1cccc(C(=O)O)c1 | 84.9% (active) |
| COCCN(C(=O)c1ccc(OC2CCN(S(=O)(=O)N(C)C)CC2)cc1)C(C)C | -6.4% |
| Cn1c(=O)c2[nH]c(N3CCCCC3)nc2n(C)c1=O | 6.6% |
